# PMC5700166
# Target: GST-Hu-p50 (Homo sapiens, UniProt P19838 7-356)
# Test: protein-binding microarray (PBM); PBM: ~300 nM protein, 6 mM HEPES pH 7.8, 80 mM KCl, 0.5 mM EDTA, 0.5 mM EGTA, 6% glycerol, 35 ng/ul poly-dIdC, 1% milk, 1 h, room temperature; Ap Aiptasia and Nv Nematostella (sea anemones) / Co Capsaspora / Aq Amphimedon (sponge) / Dm Drosophila / Hu human; RHD is the Rel homology domain; high values mean tight binding
# Details: dsDNA, one strand shown
# GST-Hu-p50, sequence (P19838 7-356): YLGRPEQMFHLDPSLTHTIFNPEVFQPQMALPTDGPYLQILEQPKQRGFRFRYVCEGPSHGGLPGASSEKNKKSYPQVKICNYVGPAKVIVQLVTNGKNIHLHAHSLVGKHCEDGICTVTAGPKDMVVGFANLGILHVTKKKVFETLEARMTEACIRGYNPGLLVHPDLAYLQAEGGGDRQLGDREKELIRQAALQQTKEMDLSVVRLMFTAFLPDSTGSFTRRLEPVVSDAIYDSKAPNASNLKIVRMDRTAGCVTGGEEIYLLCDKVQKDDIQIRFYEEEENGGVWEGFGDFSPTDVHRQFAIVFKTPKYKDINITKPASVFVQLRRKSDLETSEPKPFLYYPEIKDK
row,Sequence,binding signal [z-score]
1,CCGATTAACATCACGTTCCCCCCTGATGTTAATCGGGTCTTGATTCGCTTGACGCTGCTG,5.15
2,CCGATTAACATCAGGGGATTAGATGATGTTAATCGGGTCTTGATTCGCTTGACGCTGCTG,4.35
3,CCGATTAACATCAGGGAAACCCATGATGTTAATCGGGTCTTGATTCGCTTGACGCTGCTG,3.11
4,CCGATTAACATCACGGGGGGGACTGATGTTAATCGGGTCTTGATTCGCTTGACGCTGCTG,4.37
5,CCGATTAACATCAGGAATACCCATGATGTTAATCGGGTCTTGATTCGCTTGACGCTGCTG,3.18
6,CCGATTAACATCAAGGACTTCCCTGATGTTAATCGGGTCTTGATTCGCTTGACGCTGCTG,2.42
7,CCGATTAACATCACGGGACTTCCTGATGTTAATCGGGTCTTGATTCGCTTGACGCTGCTG,4.6
8,CCGATTAACATCAAGGAAAACCCTGATGTTAATCGGGTCTTGATTCGCTTGACGCTGCTG,2.22
9,CCGATTAACATCAATGGGAAAATTGATGTTAATCGGGTCTTGATTCGCTTGACGCTGCTG,3.49
10,CCGATTAACATCAGGGGAGAATATGATGTTAATCGGGTCTTGATTCGCTTGACGCTGCTG,4.46
11,CCGATTAACATCAAGGGGGTCCCTGATGTTAATCGGGTCTTGATTCGCTTGACGCTGCTG,3.68
12,CCGATTAACATCAGGGGAGTATATGATGTTAATCGGGTCTTGATTCGCTTGACGCTGCTG,3.33
13,CCGATTAACATCAGGGGTTCACCTGATGTTAATCGGGTCTTGATTCGCTTGACGCTGCTG,3.78
14,CCGATTAACATCAGGGGATCCCATGATGTTAATCGGGTCTTGATTCGCTTGACGCTGCTG,4.5
15,CCGATTAACATCACGGACTTCCCTGATGTTAATCGGGTCTTGATTCGCTTGACGCTGCTG,1.25
16,CCGATTAACATCAATACACCCCCTGATGTTAATCGGGTCTTGATTCGCTTGACGCTGCTG,4.34
17,CCGATTAACATCAATTTCCCATATGATGTTAATCGGGTCTTGATTCGCTTGACGCTGCTG,3.09
18,CCGATTAACATCAAGGTAATCCCTGATGTTAATCGGGTCTTGATTCGCTTGACGCTGCTG,1.4
19,CCGATTAACATCAAGGAAACCCCTGATGTTAATCGGGTCTTGATTCGCTTGACGCTGCTG,5.22
20,CCGATTAACATCACCACTTTCCCTGATGTTAATCGGGTCTTGATTCGCTTGACGCTGCTG,3.47

row,Sequence,binding signal [z-score]
1,CCGATTAACATCATTATGGGAAATGATGTTAATCGGGTCTTGATTCGCTTGACGCTGCTG,2.18
2,CCGATTAACATCAGGCATTTCCCTGATGTTAATCGGGTCTTGATTCGCTTGACGCTGCTG,3.68
3,CCGATTAACATCAGGGGTGGGAATGATGTTAATCGGGTCTTGATTCGCTTGACGCTGCTG,1.53
4,CCGATTAACATCAAACTCTCCCCTGATGTTAATCGGGTCTTGATTCGCTTGACGCTGCTG,4.08
5,CCGATTAACATCACCAAAATCCCTGATGTTAATCGGGTCTTGATTCGCTTGACGCTGCTG,2.9
6,CCGATTAACATCACTAAATTCCCTGATGTTAATCGGGTCTTGATTCGCTTGACGCTGCTG,4.08
7,CCGATTAACATCAGGGAGGGTAATGATGTTAATCGGGTCTTGATTCGCTTGACGCTGCTG,1.6
8,CCGATTAACATCAAAGAAATCCCTGATGTTAATCGGGTCTTGATTCGCTTGACGCTGCTG,3.77
9,CCGATTAACATCAGGCACTCCCCTGATGTTAATCGGGTCTTGATTCGCTTGACGCTGCTG,3.37
10,CCGATTAACATCAGGGAGCTACCTGATGTTAATCGGGTCTTGATTCGCTTGACGCTGCTG,1.35
11,CCGATTAACATCAGGGAGATTTGTGATGTTAATCGGGTCTTGATTCGCTTGACGCTGCTG,3.58
12,CCGATTAACATCAGGGAATTATATGATGTTAATCGGGTCTTGATTCGCTTGACGCTGCTG,4.39
13,CCGATTAACATCAGACTGGGAAATGATGTTAATCGGGTCTTGATTCGCTTGACGCTGCTG,1.43
14,CCGATTAACATCAGGGGGTTACATGATGTTAATCGGGTCTTGATTCGCTTGACGCTGCTG,5.16
15,CCGATTAACATCAGGAATATACCTGATGTTAATCGGGTCTTGATTCGCTTGACGCTGCTG,1.06
16,CCGATTAACATCAGGGGTTTAACTGATGTTAATCGGGTCTTGATTCGCTTGACGCTGCTG,3.05
17,CCGATTAACATCAGGGAACTTTATGATGTTAATCGGGTCTTGATTCGCTTGACGCTGCTG,3.66
18,CCGATTAACATCACGAAAATCCCTGATGTTAATCGGGTCTTGATTCGCTTGACGCTGCTG,4.05
19,CCGATTAACATCAGGGAAAGGAATGATGTTAATCGGGTCTTGATTCGCTTGACGCTGCTG,1.29
